Source: PubChem BioAssay AID1159580 (chemical genetic matrix, 2015)
Where “and” joins values, the source holds several entries; their conditions need not be identical. Equal entries are not always repeated. Out of some 5,500 compounds screened, about 2,000 (36%) were called active. Roughly 18% stayed inconclusive and do not appear here. Cut-off read from the data, not from the text of the source: active = normalized growth mostly below about 0.91 (no sharp cut-off); inconclusive = no clear call, values can overlap the other calls; inactive = mostly above about 0.92. Some of the results follow.

Assay: chemical genetic growth profiling, strain panel (AID 1159580);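 note: tested at 20 µM; growth read once vehicle control cultures reached saturation at 30 °C; 1 = growth at the plate median or of vehicle wells; lower values mean less growth of the strain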
Conditions: growth OD

Measured: normalized growth

COc1cccc(OC)c1OCCNCC1COc2ccccc2O1 (centres undefined)
inactive: S. cerevisiae deletion strains, locus YAL013W, strain DEP1, stronger effect = lower value 1.02 | S. cerevisiae deletion strains, locus YAL040C, strain CLN3, stronger effect = lower value 0.995 | S. cerevisiae deletion strains, locus YBR021W, strain FUR4, stronger effect = lower value 0.991 | S. cerevisiae deletion strains, locus YBR229C, strain ROT2, stronger effect = lower value 1.01 | S. cerevisiae deletion strains, locus YCL029C, strain bik1, stronger effect = lower value 0.982 | S. cerevisiae deletion strains, locus YCL061C, strain MRC1 (second series), stronger effect = lower value 0.999 | S. cerevisiae deletion strains, locus YDL035C, strain GPR1, stronger effect = lower value 1.01 | S. cerevisiae deletion strains, locus YDL074C, strain BRE1, stronger effect = lower value 1.04 | S. cerevisiae deletion strains, locus YDL101C, strain DUN1, stronger effect = lower value 1.03 | S. cerevisiae deletion strains, locus YDL134C, strain PPH21, stronger effect = lower value 1.01 | S. cerevisiae deletion strains, locus YDL185W, strain tfp1, stronger effect = lower value 0.991 | S. cerevisiae deletion strains, locus YDL192W, strain arf1, stronger effect = lower value 0.99 | S. cerevisiae deletion strains, locus YDR101C, strain arx1, stronger effect = lower value 0.965 | S. cerevisiae deletion strains, locus YDR150W, strain NUM1, stronger effect = lower value 1.02 | S. cerevisiae deletion strains, locus YDR162C, strain NBP2, stronger effect = lower value 1.04 | S. cerevisiae deletion strains, locus YDR318W, strain mcm21, stronger effect = lower value 0.966 | S. cerevisiae deletion strains, locus YDR363W, strain ESC2, stronger effect = lower value 0.955 | S. cerevisiae deletion strains, locus YDR388W, stronger effect = lower value 0.983 | S. cerevisiae deletion strains, locus YDR502C, strain sam2, stronger effect = lower value 0.995 | S. cerevisiae deletion strains, locus YEL061C, strain CIN8, stronger effect = lower value 1.01 | S. cerevisiae deletion strains, locus YER002W, strain NOP16, stronger effect = lower value 1 | S. cerevisiae deletion strains, locus YER110C, stronger effect = lower value 0.978 | S. cerevisiae deletion strains, locus YER155C, strain BEM2, stronger effect = lower value 1.01 | S. cerevisiae deletion strains, locus YER167W, strain BCK2, stronger effect = lower value 1 | S. cerevisiae deletion strains, locus YGL078C, strain dbp3, stronger effect = lower value 0.991 | S. cerevisiae deletion strains, locus YGL086W, strain mad1, stronger effect = lower value 0.974 | S. cerevisiae deletion strains, locus YGL248W, strain PDE1, stronger effect = lower value 1.02 | S. cerevisiae deletion strains, locus YGR078C, strain PAC10, stronger effect = lower value 1.03 | S. cerevisiae deletion strains, locus YGR135W, strain pre9, stronger effect = lower value 0.975 | S. cerevisiae deletion strains, locus YGR229C, strain SMI1, stronger effect = lower value 1.01 and 0.909 | S. cerevisiae deletion strains, locus YGR252W, strain gcn5, stronger effect = lower value 0.907 | S. cerevisiae deletion strains, locus YHR030C, strain SLT2, stronger effect = lower value 1.01 | S. cerevisiae deletion strains, locus YHR079C, strain IRE1 (second series), stronger effect = lower value 0.978 | S. cerevisiae deletion strains, locus YHR094C, strain hxt1, stronger effect = lower value 0.992 | S. cerevisiae deletion strains, locus YHR129C, strain ARP1, stronger effect = lower value 1.01 | S. cerevisiae deletion strains, locus YHR200W, strain rpn10, stronger effect = lower value 0.977 | S. cerevisiae deletion strains, locus YIL066C, strain RNR3, stronger effect = lower value 1.01 | S. cerevisiae deletion strains, locus YIL073C, strain SPO22, stronger effect = lower value 0.999 | S. cerevisiae deletion strains, locus YIL125W, strain kgd1, stronger effect = lower value 0.97 | S. cerevisiae deletion strains, locus YIR030C, strain dcg1, stronger effect = lower value 0.986 | S. cerevisiae deletion strains, locus YJL095W, strain BCK1, stronger effect = lower value 0.992 | S. cerevisiae deletion strains, locus YJL134W, strain LCB3, stronger effect = lower value 1.01 | S. cerevisiae deletion strains, locus YJL168C, strain set2, stronger effect = lower value 0.98 | S. cerevisiae deletion strains, locus YJL187C, strain SWE1 (second series), stronger effect = lower value 1.02 | S. cerevisiae deletion strains, locus YJR043C, strain POL32, stronger effect = lower value 1.01 | S. cerevisiae deletion strains, locus YJR075W, strain HOC1, stronger effect = lower value 1.01 and 0.99 | S. cerevisiae deletion strains, locus YKL009W, strain mrt4, stronger effect = lower value 1 | S. cerevisiae deletion strains, locus YKL068W, stronger effect = lower value 0.995 | S. cerevisiae deletion strains, locus YKL085W, strain MDH1 (second series), stronger effect = lower value 1.03 | S. cerevisiae deletion strains, locus YKL085W, strain MDH1, stronger effect = lower value 1.03 | S. cerevisiae deletion strains, locus YKL190W, strain CNB1, stronger effect = lower value 1.01 | S. cerevisiae deletion strains, locus YKR001C, strain vps1, stronger effect = lower value 0.999 | S. cerevisiae deletion strains, locus YLR039C, strain RIC1, stronger effect = lower value 1.11 | S. cerevisiae deletion strains, locus YLR058C, strain SHM2, stronger effect = lower value 1.02 | S. cerevisiae deletion strains, locus YLR102C, strain apc9, stronger effect = lower value 0.983 | S. cerevisiae deletion strains, locus YLR262C, strain YPT6, stronger effect = lower value 1.16 | S. cerevisiae deletion strains, locus YLR268W, strain sec22, stronger effect = lower value 0.98 | S. cerevisiae deletion strains, locus YLR330W, strain CHS5, stronger effect = lower value 1.01 | S. cerevisiae deletion strains, locus YLR342W, strain FKS1 (second series), stronger effect = lower value 0.965 | S. cerevisiae deletion strains, locus YLR371W, strain rom2, stronger effect = lower value 0.982 | S. cerevisiae deletion strains, locus YLR418C, strain cdc73, stronger effect = lower value 0.983 | S. cerevisiae deletion strains, locus YML016C, strain PPZ1, stronger effect = lower value 1.01 | S. cerevisiae deletion strains, locus YML032C, strain rad52, stronger effect = lower value 0.96 | S. cerevisiae deletion strains, locus YML124C, strain tub3, stronger effect = lower value 0.989 | S. cerevisiae deletion strains, locus YMR078C, strain ctf18, stronger effect = lower value 0.985 | S. cerevisiae deletion strains, locus YMR223W, strain ubp8, stronger effect = lower value 0.963 | S. cerevisiae deletion strains, locus YMR263W, strain SAP30, stronger effect = lower value 1.02 and 0.998 | S. cerevisiae deletion strains, locus YMR307W, strain GAS1, stronger effect = lower value 1.08 and 0.993 | S. cerevisiae deletion strains, locus YNL067W, strain RPL9B, stronger effect = lower value 1.02 | S. cerevisiae deletion strains, locus YNL128W, strain TEP1, stronger effect = lower value 1.02 and 1.01 | S. cerevisiae deletion strains, locus YNL153C, strain GIM3, stronger effect = lower value 1.03 | S. cerevisiae deletion strains, locus YNL175C, strain NOP13, stronger effect = lower value 1.02 | S. cerevisiae deletion strains, locus YNL197C, strain WHI3, stronger effect = lower value 1.04 | S. cerevisiae deletion strains, locus YNL224C, strain SQS1, stronger effect = lower value 0.999 | S. cerevisiae deletion strains, locus YNL233W, strain BNI4, stronger effect = lower value 1.02 | S. cerevisiae deletion strains, locus YNL250W, strain rad50, stronger effect = lower value 1.01 | S. cerevisiae deletion strains, locus YNL271C, strain bni1, stronger effect = lower value 0.983 | S. cerevisiae deletion strains, locus YNL298W, strain CLA4, stronger effect = lower value 0.977 | S. cerevisiae deletion strains, locus YNL307C, strain MCK1, stronger effect = lower value 0.975 | S. cerevisiae deletion strains, locus YNL322C, strain KRE1, stronger effect = lower value 1.02 and 0.982 | S. cerevisiae deletion strains, locus YNR052C, strain pop2, stronger effect = lower value 0.966 | S. cerevisiae deletion strains, locus YOL006C, strain TOP1, stronger effect = lower value 1.03 | S. cerevisiae deletion strains, locus YOL012C, strain htz1 1.66 | S. cerevisiae deletion strains, locus YOL147C, strain pex11, stronger effect = lower value 0.991 | S. cerevisiae deletion strains, locus YOR061W, strain CKA2, stronger effect = lower value 1.02 | S. cerevisiae deletion strains, locus YOR069W, strain VPS5, stronger effect = lower value 1.01 | S. cerevisiae deletion strains, locus YOR083W, strain WHI5 (second series), stronger effect = lower value 1.02 | S. cerevisiae deletion strains, locus YOR136W, strain idh2, stronger effect = lower value 0.992 | S. cerevisiae deletion strains, locus YOR144C, strain elg1, stronger effect = lower value 0.994 | S. cerevisiae deletion strains, locus YOR184W, strain ser1, stronger effect = lower value 0.954 | S. cerevisiae deletion strains, locus YOR316C, strain cot1, stronger effect = lower value 0.988 | S. cerevisiae deletion strains, locus YPL055C, strain LGE1, stronger effect = lower value 1.07 and 0.961 | S. cerevisiae deletion strains, locus YPL241C, strain CIN2, stronger effect = lower value 1.01 | S. cerevisiae deletion strains, locus YPR119W, strain clb2, stronger effect = lower value 0.983 | S. cerevisiae deletion strains, locus YPR141C, strain kar3, stronger effect = lower value 0.987 | S. cerevisiae deletion strains, locus YPR163C, strain tif3, stronger effect = lower value 0.985 | S. cerevisiae deletion strains, locus YPR167C, strain met16, stronger effect = lower value 0.986 | S. cerevisiae deletion strains, strain wtn01, stronger effect = lower value 0.988 | S. cerevisiae strains, strain wild type, stronger effect = lower value 1.01
